Laboratory results published in PubChem BioAssay (EPA / NIEHS).
Results filed as inconclusive are left out. The source made the active and inactive calls. The calls were made as follows: active = hit-call score of the fitted dose curve at least 0.9, where 1 is the maximum; inconclusive = response in the unintended direction; inactive = score below 0.9.

Target: Nucleoli Translocation, AR (gene 367) (UniProt P10275)
Experiment: UPITT_HCI_U2OS_AR_TIF2_Nucleoli_Agonist: University of Pittsburgh U2OS Androgen Receptor-Transcriptional Intermediary Factor 2 (AR-TIF2) Agonism High Content Imaging Assay for Nucleoli Translocation (AID 2283998)
Method in brief: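 U2OS cells expressing RFP-tagged human AR and GFP-tagged TIF2; red fluorescence in nucleoli quantified by high-content imaging. Primary screen at 20 uM final (0.2% DMSO); concentration-response 0.195–50 uM (0.5% DMSO), fitted upward versus DMSO.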

Sequence of Nucleoli Translocation, AR (gene 367) (P10275 whole entry, looked up): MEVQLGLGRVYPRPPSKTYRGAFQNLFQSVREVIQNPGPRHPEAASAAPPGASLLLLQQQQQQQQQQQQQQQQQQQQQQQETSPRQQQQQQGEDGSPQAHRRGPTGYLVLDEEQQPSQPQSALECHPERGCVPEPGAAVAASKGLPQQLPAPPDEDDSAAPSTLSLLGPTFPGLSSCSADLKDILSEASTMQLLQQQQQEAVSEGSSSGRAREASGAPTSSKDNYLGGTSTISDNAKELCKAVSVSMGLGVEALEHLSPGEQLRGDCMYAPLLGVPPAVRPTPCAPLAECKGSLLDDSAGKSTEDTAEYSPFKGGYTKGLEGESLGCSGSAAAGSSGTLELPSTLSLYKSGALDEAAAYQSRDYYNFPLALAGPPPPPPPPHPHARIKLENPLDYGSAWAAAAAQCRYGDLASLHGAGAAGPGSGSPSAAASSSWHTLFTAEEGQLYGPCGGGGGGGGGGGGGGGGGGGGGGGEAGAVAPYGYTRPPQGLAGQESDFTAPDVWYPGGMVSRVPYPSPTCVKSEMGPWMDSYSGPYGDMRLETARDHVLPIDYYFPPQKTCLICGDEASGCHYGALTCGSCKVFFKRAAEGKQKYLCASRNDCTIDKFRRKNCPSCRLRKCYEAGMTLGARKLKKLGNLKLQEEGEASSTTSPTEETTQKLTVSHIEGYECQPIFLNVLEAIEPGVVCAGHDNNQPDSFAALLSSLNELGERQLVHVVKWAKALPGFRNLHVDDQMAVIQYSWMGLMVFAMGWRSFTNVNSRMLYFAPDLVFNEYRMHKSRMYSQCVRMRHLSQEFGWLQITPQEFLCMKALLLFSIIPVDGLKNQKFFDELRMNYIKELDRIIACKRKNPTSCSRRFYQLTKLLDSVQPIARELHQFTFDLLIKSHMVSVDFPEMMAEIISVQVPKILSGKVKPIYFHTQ

| SMILES | outcome | AC50 |
| --- | --- | --- |
| OC(Cc1ccccc1Cl)(Cn1[nH]cnc1=S)C1(Cl)CC1 (stereo not given) | inactive | – |
| CCOP(=S)(OCC)OP(=S)(OCC)OCC | inactive | – |
| O=C(N[C@H]1CN2CCC1CC2)c1ccc2c(c1)OCCO2 | inactive | – |
| Cc1cc(Cl)ccc1OCCCC(=O)O | inactive | – |
| O=[N+]([O-])c1ccc(Cl)c([N+](=O)[O-])c1 | – | 3.34 µM (active) |
| CNC(=O)O/N=C/C(C)(C)S(C)(=O)=O | inactive | – |
| O=C1c2ccccc2C(=O)C1C(=O)C(c1ccccc1)c1ccc(Cl)cc1 (stereo not given) | inactive | – |
| O=C(NC(=O)c1c(F)cccc1F)Nc1cc(Cl)c(OC(F)(F)C(F)C(F)(F)F)cc1Cl (stereo not given) | inactive | – |
| O=C(CCl)Nc1ccccc1 | inactive | – |
| CC(=Cc1ccccc1)[N+](=O)[O-] | inactive | – |
| CC(C)N(C(=O)CCl)c1ccccc1 | inactive | – |
| COCCl | inactive | – |

Target: Ratio of Nucleoli Translocation and Cytoplasm, AR (gene 367) (UniProt P10275)
Experiment: UPITT_HCI_U2OS_AR_TIF2_Nucleoli_Cytoplasm_Ratio_Antagonist: University of Pittsburgh U2OS Androgen Receptor-Transcriptional Intermediary Factor 2 (AR-TIF2) Antagonism High Content Imaging Assay for Ratio of Nucleoli Translocation and Cytoplasm (AID 2283999);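 also: antagonists lower the DHT-driven ratio of nucleolar to cytoplasmic red signal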
Method in brief: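 This antagonist-mode endpoint tracks AR-RFP localisation, the nucleolus-to-cytoplasm intensity ratio, in TIF2-GFP-coexpressing U2OS cells. DMSO stays at or below 0.5%; testing spans 20 uM single-dose and 0.195–50 uM series, with DHT setting the activity baseline.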

Sequence of Ratio of Nucleoli Translocation and Cytoplasm, AR (gene 367) (P10275 whole entry, looked up): as above

| SMILES | outcome | AC50 |
| --- | --- | --- |
| OC(Cc1ccccc1Cl)(Cn1[nH]cnc1=S)C1(Cl)CC1 (stereo not given) | inactive | – |
| CCOP(=S)(OCC)OP(=S)(OCC)OCC | inactive | – |
| O=S1OC[C@@H]2[C@H](CO1)[C@]1(Cl)C(Cl)=C(Cl)[C@@]2(Cl)C1(Cl)Cl (stereo not given in full) | inactive | – |
| C=CC(Cl)CCl (stereo not given) | inactive | – |
| O=[N+]([O-])c1ccc(Cl)c([N+](=O)[O-])c1 | – | 2.39 µM (active) |
| CNC(=O)O/N=C/C(C)(C)S(C)(=O)=O | inactive | – |
| N#CCC#N | inactive | – |
| O=C1c2ccccc2C(=O)C1C(=O)C(c1ccccc1)c1ccc(Cl)cc1 (stereo not given) | inactive | – |
| O=C(NC(=O)c1c(F)cccc1F)Nc1cc(Cl)c(OC(F)(F)C(F)C(F)(F)F)cc1Cl (stereo not given) | inactive | – |
| O=S1(=O)OC(c2cc(Br)c(O)c(Br)c2)(c2cc(Br)c(O)c(Br)c2)c2ccccc21 | inactive | – |
| O=C(CCl)Nc1ccccc1 | – | 26.3 µM (active) |
| CC(=Cc1ccccc1)[N+](=O)[O-] | – | 0.845 µM (active) |
| CC(C)N(C(=O)CCl)c1ccccc1 | – | 11.4 µM (active) |
| COCCl | inactive | – |

Target: Ratio of Nucleoli Translocation and Cytoplasm, AR (gene 367) (UniProt P10275)
Experiment: UPITT_HCI_U2OS_AR_TIF2_Nucleoli_Cytoplasm_Ratio_Agonist: University of Pittsburgh U2OS Androgen Receptor-Transcriptional Intermediary Factor 2 (AR-TIF2) Agonism High Content Imaging Assay for Ratio of Nucleoli Translocation and Cytoplasm (AID 2284000);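 also: hits raise the red nucleolar to cytoplasm ratio above vehicle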
Method in brief: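 Compounds tested at 20 uM final in primary screen (0.2% DMSO) and 0.195-50 uM final in dose-response (0.5% DMSO). Imaging of human U2OS cells bearing RFP-AR and GFP-TIF2; endpoint is nucleoli/cytoplasm red signal ratio, positive direction relative to DMSO.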

| SMILES | outcome | AC50 |
| --- | --- | --- |
| OC(Cc1ccccc1Cl)(Cn1[nH]cnc1=S)C1(Cl)CC1 (stereo not given) | inactive | – |
| CCOP(=S)(OCC)OP(=S)(OCC)OCC | inactive | – |
| O=C(N[C@H]1CN2CCC1CC2)c1ccc2c(c1)OCCO2 | inactive | – |
| Cc1cc(Cl)ccc1OCCCC(=O)O | inactive | – |
| C=CC(Cl)CCl (stereo not given) | inactive | – |
| O=[N+]([O-])c1ccc(Cl)c([N+](=O)[O-])c1 | – | 13.1 µM (active) |
| CNC(=O)O/N=C/C(C)(C)S(C)(=O)=O | inactive | – |
| O=C1c2ccccc2C(=O)C1C(=O)C(c1ccccc1)c1ccc(Cl)cc1 (stereo not given) | inactive | – |
| O=C(NC(=O)c1c(F)cccc1F)Nc1cc(Cl)c(OC(F)(F)C(F)C(F)(F)F)cc1Cl (stereo not given) | inactive | – |
| O=C(O)COc1cc(Cl)c(Cl)cc1Cl | inactive | – |
| O=C(CCl)Nc1ccccc1 | inactive | – |
| CC(=Cc1ccccc1)[N+](=O)[O-] | inactive | – |
| CC(C)N(C(=O)CCl)c1ccccc1 | inactive | – |
| COCCl | inactive | – |
